Data from PubChem BioAssay (NCI).
The panel holds about 83,000 compounds, 20% with a hit somewhere; the sample as a whole holds those more often.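 Treatment: one concentration, 48 hours, 96-well format. Scoring: percent growth, with anything below 10 considered active.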 A number with no mark means an inactive call. Active and inactive are the calls of the source.

Test system: NCI/ADR-RES ovarian
Experiment: NCI-60 one-dose screen, 48 h (100 = growth as untreated, 0 = no growth, -100 = all killed)
Settings: 10 µM unless noted

SMILES	growth
O=C1CN(Cc2ccc(C(=O)NO)cc2)C(=O)[C@@H](Cc2ccccc2)N1	110%
COc1ncc(-c2ccc3nccc(C#CCCCCC(=O)NO)c3c2)cc1NS(=O)(=O)c1ccc(F)cc1F	55.3%
CCCCCN(CCCCC)CCCCCCCCN1CCCc2ccccc21	92.2%
CC1Cc2c(Cl)ncnc2N(C)c2ccc(O)cc21 (centres undefined)	17.3%
FC(F)(F)c1ccc2c(c1)Sc1ccccc1N2	104%
Cc1ccc2c(n1)C(=O)C(Cl)=C(Nc1ccc(N3CCN(C)CC3)cc1)C2=O	27.6%
CCOc1cc(/C=N\NC(=O)N/N=C/c2ccc(O)c(OCC)c2)ccc1O	51.6%
C1=C[C@H]2O[C@@H]1c1ccc3[nH]ccc3c12	63.7%
CC1(C)CC[C@]2(C(=O)O)CC[C@]3(C)[C@H](CC[C@@H]4[C@@]5(C)CCC(=O)C(C)(C)[C@@H]5CC[C@]43C)[C@H]2[C@H]1OC(=O)C(F)(F)F	-77.6% [100 µM] (active)
[2H]C1([2H])CCN(C(=O)C2CC2)c2cc(NS(=O)(=O)c3ccc(-c4cccc(C(N)=O)c4)cc3)ccc21	95%
CCOC(=O)c1sc2nc(-c3cc(OC)c(OC)c(OC)c3)nc(N3CCOCC3)c2c1C	53.9%
O=C(CCN1CCCCC1)c1ccc(Cl)cc1	114%
O=C1CC(C(F)(F)F)Cc2nc3ccc(Br)cc3cc21 (centres undefined)	95.1%
NC(=O)c1cccc(-c2ccc(S(=O)(=O)Nc3ccc4c(c3)N(C(=O)C3CC3)CCC4)cc2)c1	104%
